Screening results from PubChem.
A selection: hits, their analogues and other compounds. The true share with any hit is near 21%.
RORgamma inh: ROR gamma (mouse) transcription inhibition; P51450; Drosophila S2 Gal4-RORgamma UAS-luciferase reporter, 20 h; Potency, µM (series often up to 53.6 µM), hits mostly inhibitors; 310,000 tested, 5.4% active; AID 2551; also: nearly all actives have a fitted effect of over 60% in size
Target sequence (P51450 whole entry, looked up, the tested form may be a part): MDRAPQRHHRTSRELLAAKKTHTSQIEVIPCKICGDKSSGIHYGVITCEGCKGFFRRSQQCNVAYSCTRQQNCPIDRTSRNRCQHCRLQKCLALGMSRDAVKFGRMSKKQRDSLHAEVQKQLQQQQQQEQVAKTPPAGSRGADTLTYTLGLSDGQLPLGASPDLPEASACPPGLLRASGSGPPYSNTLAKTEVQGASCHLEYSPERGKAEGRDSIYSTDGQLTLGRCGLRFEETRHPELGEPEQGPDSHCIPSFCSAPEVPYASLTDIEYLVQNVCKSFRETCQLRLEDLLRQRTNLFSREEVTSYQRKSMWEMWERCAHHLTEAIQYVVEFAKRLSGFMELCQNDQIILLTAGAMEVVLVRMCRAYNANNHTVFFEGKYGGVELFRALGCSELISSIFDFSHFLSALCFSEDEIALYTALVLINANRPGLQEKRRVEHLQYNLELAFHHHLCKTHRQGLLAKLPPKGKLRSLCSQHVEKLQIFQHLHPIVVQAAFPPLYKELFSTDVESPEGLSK
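Compounds are pin-transferred onto Drosophila Schneider cells expressing a copper-inducible Gal4–ROR gamma transactivation domain fusion. After 1 hr, copper sulfate is added to 700 uM final; luciferase is read 20 hr later.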
DT40 TDP1 CPT: DT40-hTDP1 cell growth loss with CPT. 420,000 tested, 12% active. Potency, µM (titrated, usually from 46.2 µM), hits mostly inhibitors. chicken DT40 Tdp1-/-;hTDP1 cells + 20 nM CPT, ATP luminescence, 48 h; also: nearly all actives have a fitted effect of over 55% in size
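Chicken DT40 Tdp1-/- cells stably complemented with human TDP1 were seeded at 400 cells/well in medium containing 20 nM camptothecin, exposed to pin-transferred compounds, and grown at 37 °C for at least 48 hr. Viability was read as ATP luminescence.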
IL-1B inflam inh: blocks inflammasome-driven IL-1 beta release. THP-1 LPS/ATP IL-1B secretion, AlphaLISA, 16 h; hits give low values. activity change, % at 57.5 µM. 360,000 tested, 4.7% active; in the data active = activity change below about -50%; inconclusive = mostly about -30% to -49%
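THP-1 cells pretreated 1 hr with compounds (up to 57.5 uM final), then stimulated with LPS (250 ng/mL final) plus ATP (1.25 mM final); secreted IL-1B measured by AlphaLISA after 16 hr, decreased signal indicating inhibition.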
DT40 TDP1 no CPT: qHTS for Inhibitors of human tyrosyl-DNA phosphodiesterase 1 (TDP1): qHTS in cells in absence of CPT; DT40 Tdp1-/- hTDP1 cells, no CPT, ATP luminescence, 48 h; Potency, µM (series often up to 46.2 µM), actives largely listed as inhibitors; 420,000 tested, 15% active; also: nearly all actives have a fitted effect of over 55% in size
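Readout: luminescence from CellTiter-Glo after 30 min in the dark at RT. Cells: DT40 Tdp1-/- with stable hTDP1, 400/well. Exposure: compounds alone, ≥48 hr, 37 °C.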
VP16 counter: counter-screen for ROR gamma inhibitors: Gal4-VP16 reporter; Drosophila S2 Gal4-VP16 UAS-luciferase, luminescence, 20 h; Potency, µM (doses to about 53.6 µM), most hits filed as inhibitors; 310,000 tested, 3.5% active;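 also: Gal4-VP16 expression switched on by copper sulfate through the metallothionein promoter; nearly all actives have a fitted effect of over 50% in size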
ELG1 DNA repair: blocks ELG1-dependent DNA repair in HEK293T cells | HEK293T ELG1-luciferase reporter, luminescence, 16 h; DNA damage induced by 5-fluorouridine | Potency, µM (highest dose often 46.1 µM), usual class: inhibitors | 330,000 tested, 2.3% active; also: nearly all actives have a fitted effect of over 55% in size
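5-Fluorouridine DNA damage + compound/DMSO, 2,000 cells/well, 16 h, 37 °C/5% CO2. ONE-Glo, 30 min RT, luminescence. Readout = decrease in reporter signal.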
A number is an active result; - = inactive; ? = inconclusive; . = no result given; [ ] = another dose, or the depositor's remark. Unless noted, calls follow the shape of the dose curve; as a rule, active = well fitted curve in the direction sought with a large enough effect; inconclusive = small, poorly fitted or top-dose-only effect, or another doubt; inactive = no such curve, though single readings can be large; an effect the other way counts as inactive or inconclusive.

SMILES	RORgamma inh	DT40 TDP1 CPT	IL-1B inflam inh	DT40 TDP1 no CPT	VP16 counter	ELG1 DNA repair
COc1cc(S(=O)(=O)NC2CCCC2)ccc1F	-	-	-	-	-	-
C=CCOc1ccc(CN(C)C(=O)c2ccc(CNS(=O)(=O)c3ccc(C)c(C)c3)cc2)cc1	.	?	-55.0	20.6µM	.	-
Cc1ccc(OCc2cc(C(=O)N(CCO)Cc3cccs3)no2)cc1C	-	?	-62	?	-	?
CCOc1ccc2[nH]c(C)c(CN3CCCCCC3)c(=O)c2c1	-	-	-	-	-	-
S=C(Nc1ccc(Cl)cc1)NC1CC2CCCC(C1)N2C1CC1 (configuration not stated)	?	?	?	?	4µM	?
O=C1c2cccnc2C(=O)N1C1CCCCC1	-	-	-	-	-	-
COc1ccc(C)cc1S(=O)(=O)N(CC(=O)Nc1cc([N+](=O)[O-])ccc1C)c1ccc(C)c(C)c1	-	8.2µM	-	10µM	-	-
CN(CC(=O)Nc1ccc(Cl)c(C(F)(F)F)c1)C(=O)c1cccs1	.	?	?	16.4µM	.	-
CCOC(=O)c1ccc(N=Cc2nc3ccccc3n2C)cc1	?	?	-	18µM	-	?
Cc1ccc2cc3cc(C(=O)NCCCN4CCCCCC4)oc3nc2c1	?	?	-	?	-	-
COc1ccc(CNC(=O)c2nn(-c3ccccc3C)nc2CO)cc1	.	-	.	?	.	.
Cc1ccc(O)c(/C=N/NC(=O)Cc2ccc(Cl)cc2)c1	0.631µM	?	-	?	0.631µM	?
Cc1ccc(-c2cn3c(n2)sc2cc(C(=O)NCc4cccs4)ccc23)cc1	.	15µM	.	21µM	.	.
CCS(=O)c1ccccc1C(=O)OCC(=O)Nc1cccc(S(=O)(=O)N2CCCCC2)c1 (configuration not stated)	.	12µM	-	5.8µM	.	-
C[C@H](c1ccccc1)N1C[C@@H](COCc2ccccc2)Oc2cc(N3CC[C@H](N(C)C)C3)ccc2S1(=O)=O	.	?	-	16.4µM	.	.
O=S1(=O)N=C(c2ccccc2)c2ccccc21	.	-	-	-	.	.
O=C(NCc1ccco1)c1ccc2c(c1)N(Cc1ccccc1)CCS2	-	-	?	-	-	?
Cc1[nH]c(C(=O)N/N=C/c2ccc(N(C)C)cc2)c(C)c1C(=O)N/N=C/c1ccc(N(C)C)cc1	-	-	-	-	-	-
O=C(CN1CCN(C(=O)c2ccco2)CC1)Nc1ccccc1	-	-	-	-	-	-
CCOCCN1CCN(c2c(CC)c(C)nc3cc(-c4cc(OC)cc(OC)c4)nn23)CC1	?	21µM	?	15µM	-	6.5µM
CC(=O)NCC(=O)NCC1Cc2cc(C)cc(-c3ccccn3)c2O1 (configuration not stated)	.	-[9.04 µM]	.	-	.	.
Clc1nc(Cl)c2ncn(-c3ccccc3)c2n1	.	8.2µM	-103	13µM	.	.
Cc1cnc(CNc2ccnc(-c3ccccc3C)n2)cn1	-	-	.	-	-	.
COc1ccccc1NC(=O)c1ccc(C(=O)Nc2ccccc2OC)nc1	-	4.6µM	-	?	-	-
O=C(N/N=C/c1ccc(Cl)cc1)C(=O)N1CCCCCC1	-	-	-	-	-	-
SMILES	RORgamma inh	DT40 TDP1 CPT	IL-1B inflam inh	DT40 TDP1 no CPT	VP16 counter	ELG1 DNA repair
Cc1oc2ncn(C)c(=O)c2c1C(=O)NCc1ccc(Cl)cc1	.	-	.	?	.	.
Cc1cc(Nc2cccc(O)c2)c2cccc(Br)c2n1	.	-	.	-	.	.
COc1cccc(CNC(=O)c2cnc(N3CCCCC3)c3ccccc23)c1	.	14.6µM	.	?	.	.
O=C(c1cccc(F)c1)N1CCC2(CC1)CCN(c1ccc(-c3ccccc3)cc1)CC2	-	-	.	-	-	.
COc1cccc(CNCc2ccccn2)c1OC	-	-	-	18.4µM	-	-
COC(=O)c1nn(C)c(=O)[nH]c1=O	.	-	-	-	.	.
COc1ccc(C)cc1NC(=O)C(OC(=O)c1cnccn1)c1ccccc1 (configuration not stated)	.	-	-	-	.	-
COc1ccc(C=NN=C2c3ccccc3-c3ccccc32)cc1OC	.	?	-	23µM	.	.
Cc1c(C(=O)Nc2cccc(Cl)c2)oc2ccc(S(=O)(=O)N(C)C3CCCCC3)cc12	.	?	.	20.6µM	.	.
COc1ccc(C2Nc3ccc4ccccc4c3-c3c2c(=O)oc2ccccc32)cc1 (configuration not stated)	?	.	.	.	-	-
O=C(CSc1nnc(-c2ccc(Cl)cc2)n1-c1ccc(Cl)cc1)N/N=C/c1ccco1	-	21µM	-	?	?	23µM
CCN(C(=O)CN1C(=O)COc2ccc(S(=O)(=O)N3CCOCC3)cc21)c1cccc(C)c1	.	?	.	18µM	.	.
CCOc1cccc(-c2nn3c(-c4ccco4)nnc3s2)c1	-	?	-	?	-	?
COc1ccc(-n2ncc(S(=O)(=O)c3ccccc3)c2-c2ccc(Cl)cc2)cc1	-	26µM	?	21µM	-	?
CCN(C(=O)c1cnc(NC(C)C)cc1C(F)(F)F)c1ccc(Cl)cc1	-	?	?	?	-	18µM
CCn1nnc2cc(C(=O)Nc3cccc(Cl)c3C)ccc21	.	?	.	16.4µM	.	.
COc1cccc(NC(=O)CCC2CCN(Cc3nccs3)CC2)c1	-	-	-	-	-	-
O=C(COC(=O)c1ccccc1OCCOc1ccccc1)Nc1ccccc1Br	.	-	.	-	.	.
CCc1ccccc1NC(=O)CN1CCN(C(=O)CNC(=O)c2ccc(-c3ccccc3)cc2)CC1	.	4.61µM	-	7.31µM	.	?
COc1ccccc1C1OC2=C(Nc3ccc([N+](=O)[O-])cc3N2)C1=O (configuration not stated)	-	13µM	-	13µM	-	23.1µM
Cc1ccc2c(C)c(C(=O)Nc3cccnc3)oc2c1	?	?	-	?	-	?
CCOC(=O)c1sc(N/N=C/c2ccc(N(C)C)cc2)nc1C	?	-	-	-	11.2µM	-
COc1ccc2cc3cc(C(=O)N4CCN(c5ccccc5)CC4)oc3nc2c1	-	-	-	-	-	-
